Bioassay records (PubChem)
FEN1 inh: blocks human flap endonuclease 1; P39748; Recombinant FEN1 flap cleavage, fluorescence, 15 min; Potency, µM (doses to about 114 µM), actives largely listed as inhibitors; hit rate 0.35% among 390,000; AID 588795; further: nearly all actives have a fitted effect of over 65% in size
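Reaction started by adding substrate (50 nM final) to 10 nM enzyme after 15 min room-temperature compound preincubation. Reads at 0 and 15 min, with data normalized and fitted to a four-parameter Hill equation.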
WRN inhibitor: inhibitors of human WRN helicase; WRN helicase unwinding, fluorescent forked duplex, kinetic; Potency, µM (doses to about 114 µM), most hits filed as inhibitors; hit rate 0.46% among 360,000; AID 651768; further: nearly all actives have a fitted effect of over 55% in size
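Enzyme (20 nM final) and test compound sit together 15 min at room temperature before substrate addition. Substrate is a single-forked duplex oligonucleotide (100 nM) labelled with fluorophore and quencher, with 2 mM ATP; helicase unwinding raises red fluorescence, read kinetically.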
PGK inhibitor: inhibitors of T. brucei phosphoglycerate kinase; Potency, µM (top dose mostly 57.5 µM), most hits filed as inhibitors; hit rate 0.043% among 380,000; PGK/GAPDH coupled, Kinase-Glo luminescence, 60 min; AID 602233; P07378; further: nearly all actives have a fitted effect of over 60% in size
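Luminescent ATP detection (Kinase-Glo Plus) follows a 60-minute room-temperature incubation, with wells lacking PGK as controls. Buffer: 100 mM TEA (pH 7.6), 5 mM MgCl2, 0.01% Tween-20. Coupling enzyme GAPDH (100 nM final) supplies unstable 1,3-BPG in-well.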
Tb PFK block: blocks T. brucei phosphofructokinase; T. brucei PFK, ADP-Glo luminescence; Potency, µM (series often up to 57.5 µM), usual class: inhibitors; hit rate 0.17% among 330,000; O15648; further: nearly all actives have a fitted effect of over 60% in size
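PFK 1.25 nM, F6P 0.5 mM, ATP 0.1 mM, 0.1 M TEA pH 8.0, 5 mM MgCl2, 0.01% Tween20, 0.1% BSA; 45 min RT. ADP-Glo readout. qHTS titration up to 57 uM; curves fitted, compounds curve-classed.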
TDP1 block: blocks human tyrosyl-DNA phosphodiesterase 1; recombinant TDP1, AlphaScreen DNA substrate cleavage; Potency, µM (series often up to 130 µM), hits mostly inhibitors; hit rate 0.28% among 350,000; further: nearly all actives have a fitted effect of over 40% in size
Target sequence (Q9NUW8 whole entry, looked up): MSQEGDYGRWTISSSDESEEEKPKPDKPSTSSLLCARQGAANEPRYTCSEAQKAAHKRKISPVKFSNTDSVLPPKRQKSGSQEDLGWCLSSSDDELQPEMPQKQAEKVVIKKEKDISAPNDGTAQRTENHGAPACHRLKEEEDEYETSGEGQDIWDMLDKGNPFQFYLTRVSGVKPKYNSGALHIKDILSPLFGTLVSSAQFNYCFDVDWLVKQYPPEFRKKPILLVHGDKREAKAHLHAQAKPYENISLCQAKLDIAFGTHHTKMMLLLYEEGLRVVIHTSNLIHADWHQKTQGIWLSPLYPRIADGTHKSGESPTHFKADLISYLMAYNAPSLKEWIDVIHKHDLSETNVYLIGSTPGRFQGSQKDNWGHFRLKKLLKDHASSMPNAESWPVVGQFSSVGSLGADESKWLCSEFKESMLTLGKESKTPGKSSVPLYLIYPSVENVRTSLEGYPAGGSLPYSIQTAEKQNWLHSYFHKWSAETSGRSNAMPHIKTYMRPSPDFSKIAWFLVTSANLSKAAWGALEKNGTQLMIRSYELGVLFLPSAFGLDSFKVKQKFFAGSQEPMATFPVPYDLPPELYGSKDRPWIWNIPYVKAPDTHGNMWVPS
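E. coli-derived human Tdp1, 1 nM final. Cpd preinc 15 min RT; substrate 15 nM final, 5 min RT; AS bead mix 10 ug/ml final, 10 min RT. Signal loss = tyrosine-FITC cleavage. No-enzyme wells = max signal.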
PI5P4Ka inh: inhibitors of human PI5P4K alpha; max response, %; PI5P4Kalpha enzyme, ADP-Glo luminescence, 60 min; active compounds read low; P48426; hit rate 1.2% among 330,000; active means max response of -50% or lower; inconclusive means between -30% and -50%; inactive means -30% or higher; further: value at the top dose of about 77 µM
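Compounds were pin-transferred onto PI5P4Kalpha and substrate in HEPES pH 7.4 buffer with EGTA, CHAPS and 5% DMSO. ATP (5 microM final) started the reaction, which ran 60 minutes at room temperature before ADP-Glo detection.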
ADP-Glo interf: ADP-Glo luciferase interference, PI5P4K counter-screen. shares compounds with PI5P4Ka inh. ADP-Glo detection counter-screen, luciferase luminescence, no enzyme. 1,100 tested, under 10 active. AID 743285. Potency, µM (highest dose often 76.9 µM), actives largely listed as inhibitors
Hits are given with their value; 0 = inactive; ? = inconclusive; - = not tested or not shown; [ ] = remark or other dose. The list is not random: actives were taken first. Their share in the collection is about 1.5%. Unless noted, the call rests on the fitted dose curve; in most records, active means well fitted curve in the direction sought with a large enough effect; inconclusive means small, poorly fitted or top-dose-only effect, or another doubt; inactive means no such curve, though single readings can be large; an effect the other way counts as inactive or inconclusive.

SMILES	FEN1 inh	WRN inhibitor	PGK inhibitor	Tb PFK block	TDP1 block	PI5P4Ka inh	ADP-Glo interf
COc1cc2[nH]c(=S)nc(NCC3CCCO3)c2cc1OC (centres undefined)	0	0	0	0	0	0	-
O=c1c(Cc2ccccc2)c(O)nc2n1CCS2	0	0	0	0	0	-55	0
CC(C)C(=O)Nc1nnc(NC(=S)Nc2ccccc2)s1	0	0	0	0	0	-56	0
COCCn1nnnc1C(c1cc2cc(OC)c(OC)cc2[nH]c1=O)N1CCN(c2ccc(O)cc2)CC1 (centres undefined)	0	?	0	0	?	-54	0
O=[S+]([O-])(/C=C/c1nc(Nc2cc(F)cc(F)c2)c2ncn(CC(F)F)c2n1)c1ccccc1	-	-	-	-	0	-	-
O=C(COCc1cc(-c2ccc3c(c2)OCO3)on1)NCc1ccccc1Cl	0	-	0	-	0	-	-
O=C(Nc1ccccn1)c1sc2cc([N+](=O)[O-])ccc2c1Cl	0	0	0	?	0	-52	0
Cc1cccc(-n2c(=S)[nH]c3sc4c(c3c2=O)CCc2ccccc2-4)c1	0	?	0	0	0	-77	0
CCOc1ccc(NC(=O)c2cc(=O)[nH]c3ccccc23)cc1	0	0	0	0	0	-51	0
CSCC[C@H](NC(=O)[C@H](CO)NC(=O)[C@H](Cc1ccc(O)cc1)NC(=O)[C@@H](N)CO)C(=O)N[C@@H](CCC(=O)O)C(=O)N[C@@H](Cc1cnc[nH]1)C(=O)N[C@@H](Cc1ccccc1)C(=O)N[C@@H](CCCNC(=N)N)C(=O)N[C@@H](Cc1c[nH]c2ccccc12)C(=O)NCC(=O)N[C@@H](CCCCN)C(=O)N1CCC[C@H]1C(=O)N[C@H](C(=O)NCC(=O)N[C@@H](CCCCN)C(=O)N[C@@H](CCCCN)C(=O)N[C@@H](CCCNC(=N)N)C(=O)N[C@@H](CCCNC(=N)N)C(=O)N1CCC[C@H]1C(=O)N[C@H](C(=O)N[C@@H](CCCCN)C(=O)N[C@H](C(=O)N[C@@H](Cc1ccc(O)cc1)C(=O)N1CCC[C@H]1C(=O)N[C@@H](CC(N)=O)C(=O)NCC(=O)N[C@@H](C)C(=O)N[C@@H](CCC(=O)O)C(=O)N[C@@H](CC(=O)O)C(=O)N[C@@H](CCC(=O)O)C(=O)N[C@@H](CO)C(=O)N[C@@H](C)C(=O)N[C@@H](CCC(=O)O)C(=O)N[C@@H](C)C(=O)N[C@@H](Cc1ccccc1)C(=O)N1CCC[C@H]1C(=O)N[C@@H](CC(C)C)C(=O)N[C@@H](CCC(=O)O)C(=O)N[C@@H](Cc1ccccc1)C(=O)O)C(C)C)C(C)C)C(C)C	-	-	-	-	0	-	-
O=C(CNC(=O)c1cccc(Cl)c1)OC(C(=O)Nc1cc(C(F)(F)F)ccc1Cl)c1ccccc1 (centres undefined)	-	-	-	-	0	-	-
Cc1cc(NC(=O)c2sc(Nc3ccc(F)cc3)nc2N)no1	0	0	0	0	0	-54	0
COc1ccc(COC(=O)N/N=C2/C[C@@H](O)[C@@H](O)[C@@H]3[C@@H]4C(=O)N(C(C)(C)C)C(=O)[C@H]4CC[C@@H]23)cc1	-	-	-	-	0[21 µM]	-	-
CC1=Nc2ccc(C)cc2/C1=C/c1c(N)n2nc(CC(=O)N3CCOCC3)sc2nc1=O	0	0	0	0	0	0	-
CC(=O)c1ccc(NC(=O)c2cc(=O)[nH]c3ccccc23)cc1	0	0	0	0	-	0	-
CCOC(=O)c1c(C)[nH]c(=S)c(C#N)c1-c1ccc(Cl)cc1	0	0	0	0	0	0	-
COc1ccc(C(=O)c2sc(Nc3ccccc3F)nc2N)cc1	?	0	-	0	-	-81	0
O=C(Oc1cc2oc(=O)cc(-c3ccccc3)c2cc1Cl)C1CCCCC1	0	0	0	0	0	-88	0
CCOC(=O)Nc1ccc(C(=O)Oc2ccccc2)c(O)c1	0	0	-	0	0	-	-
COc1ccc(S(=O)(=O)N2CCOCC2)cc1NC(=O)c1cccc(-n2cccc2)c1	0	?	0	?	-	-74	0
CCOC(=O)c1c(/C=N/Nc2ccccc2)c2sc(C)cc2n1C	-	-	-	0	-	-	-
Nc1nc2[nH]c(=S)[nH]c2c(=O)[nH]1	0	-	-	-	0	-	-
Nc1nc(Nc2ccccc2)sc1C(=O)c1ccccc1	0	0	0	0	0	-65	0
CCOC(=O)c1nnn(-c2ccccc2)c1C	0	0	0	0	0	0	0
Cc1ccccc1NC(=O)/C(C#N)=C/c1ccc[nH]1	0	0	0	0	0	0	-
SMILES	FEN1 inh	WRN inhibitor	PGK inhibitor	Tb PFK block	TDP1 block	PI5P4Ka inh	ADP-Glo interf
Cc1ccc(-c2csc(NC(=O)c3ccc(F)cc3)c2C(=O)O)cc1	0	0	0	0	-	-61	0
CN(Cc1cn(-c2ccccc2)nc1-c1cc2ccccc2o1)C(=O)CCC(=O)O	0	0	0	0	0	-59	0
COc1ccc(NC(=O)CN2C(=O)/C(=C3\SC(=S)N(CCC(=O)O)C3=O)c3ccccc32)cc1	0	0	0	0	0	0	-
CCc1nc2oc3ccccc3c(=O)c2c(=O)n1-c1ccc(C)cc1	0	0	0	0	0	-54	0
Fc1cccc(Cc2c(-c3ccco3)nc3ccc(Cl)cn23)c1	-	0	-	-	-	-51	0
O=S(=O)(c1ccccc1C(F)(F)F)N1CCOCC1	0	0	0	0	0	0	-
CC(C)C(=O)Nc1nnc(CCc2ccccc2)s1	0	0	0	0	-	-51	0
COc1n[nH]c(C(=O)Nc2nc3ccccc3s2)c1[N+](=O)[O-]	0	0[11.6 µM]	0	0	0	-54	0
CS(=O)(=O)N1Cc2ccccc2CC1C(=O)OCC(=O)NCc1ccccc1 (centres undefined)	0	?	0	?	-	?	-
Cc1nn(-c2ccccc2)c(Cl)c1/C=C1\SC(=S)NC1=O	0	0[11.6 µM]	0	0	0	-	-
O=C(COC(=O)c1ccccc1SCC(=O)NC1CCS(=O)(=O)C1)NC1CCS(=O)(=O)C1 (centres undefined)	0	0	0	0	0	0	-
COc1oc(=O)c2cc(N)ccc2c1Cl	-	-	-	-	0	-	-
Cc1ccc(Nc2nnc(SCC(=O)NCc3ccco3)s2)cc1	0	0	0	?	?	-52	0
Clc1cccc(Cl)c1CNc1ccc(N2CCCC2)cc1	0	0	0	0	0	-51	0
Cc1ccccc1N1CC(C(=O)Nc2nnc(SCC(=O)Nc3nccs3)s2)CC1=O (centres undefined)	0	0	0	0	0	?	0
Cc1nc(Cl)c(Cl)n1CCOc1ccccc1	0	0	0	0	0	0	-
Cc1nc(-c2cccc(C(F)(F)F)c2)sc1C(=O)O	0	0	0	0	0	-50	0
C=Cc1nc(Nc2cc(F)cc(F)c2)nc(NC2CCCC2)n1	-	-	-	-	0	-	-
Cc1ccc(N=Cc2cc(Br)cc(Cl)c2O)cc1	0	0	0	0	0	0	-
O=C(O)/C=C/C(=O)Nc1cccc2cccnc12	0	0	0	0	0	0	-
Cc1ccn2c(NC3CCCC3)c(-c3cccs3)nc2c1	0	0	0	0	0	-65	0
CCCCCCCCCCCCCCCCCCN(CCCCCCCCCCCCCCCCCC)c1ccccc1	0	-	-	-	-	-	-
Cc1cnc(NC(=O)c2sc(Nc3ccccc3)nc2N)o1	0	0	0	0	-	-55	0
Fc1cccc(Cc2c(-c3ccco3)nc3ccc(Br)cn23)c1	-	0	-	-	-	-64	0
CC1Cc2ccccc2N1C(=O)COC(=O)Cc1ccc(F)cc1 (centres undefined)	0	0	0	0	0	0	-
Cc1ccccc1CNC(=O)c1ccc2nc([C@@H]3O[C@H](CO)[C@H](O)[C@H](O)[C@H]3O)[nH]c2c1	-	0	-	-	-	-88	0
COc1ccccc1C(=O)NCc1ccc2c(c1)CCN2C(=O)c1ccncc1	0	-	0	-	0	-	-
CN1CCc2c(sc(/N=C/c3cc(Cl)ccc3O)c2C#N)C1	0	0	0	0	-	0	-
